# Assay outcomes from PubChem BioAssay.
# Shown are actives, neighbours in structure and some others; about 21% of the full set was active somewhere.
# HCV inh: inhibitors of hepatitis C virus infection; Huh7.5.1 HCVcc-Cre infection, luciferase reporter, 44 h; Potency, µM (doses to about 41.8 µM), without a hit: at the top dose activity change, negative = inhibition, most hits filed as inhibitors; 340,000 compounds, 3.4% hits; note: potency is the fitted concentration of half-maximal effect; % is set by controls: 0 for no effect and ±100 for the full control effect
#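 Infectious HCVcc-Cre (~0.5 moi) was added to cells just after compound, with cells seeded 4 h earlier at 1,000 per well. Luciferase activity after 44 h culture reported infection; substrate was incubated 15 min at room temperature before reading.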
# Pf growth 96h: P. falciparum growth inhibition at 96 hour, primary screen for plastid delayed-death inhibitors | P. falciparum luciferase reporter growth, 96 h | Potency, µM (highest dose often 28.7 µM), for inactives: top-dose activity change, negative = inhibition, most hits filed as inhibitors | 320,000 compounds, 6.9% hits | AID 504834; note: potency is the fitted concentration of half-maximal effect; % is set by controls: 0 for no effect and ±100 for the full control effect
#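 Readout is luminescence from an integrated firefly luciferase in P. falciparum. Red cells, 2% hematocrit and 0.05% parasitemia final, were cultured with compound through two parasite generations (96 hours) at 37 C, 5% CO2.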
# Shiga inhibitor: blocks Shiga toxin action in Vero cells. Vero cells, Shiga toxin protein synthesis inhibition reporter. inhibition, % at 38.7 µM. 290,000 compounds, 9.2% hits; in the data active = inhibition mostly above about 28%, no sharp cut-off; inactive = mostly below about 43%; note: 0% is about no effect
# AMA1-RON2 inh: AMA1-RON2 (P. falciparum) interaction inhibition; AlphaScreen AMA1-biotinylated RON2 peptide binding; Potency, µM (titrated, usually from 58.2 µM), for the others: top-dose activity change, negative = inhibition, usual class: inhibitors; 360,000 compounds, 0.2% hits;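 note: potency is the fitted concentration of half-maximal effect; 0% = vehicle wells and -100% = peptide control; nearly all actives have a fitted effect of over 45% in size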
#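 AMA1 (3D7) with his tag at 25 nM final met compounds first, then biotinylated RON2 peptide at 25 nM; detection used donor plus acceptor beads, 10 µg/mL apiece, read by AlphaScreen after 30 min at room temperature.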
# Cycloheximide cs: counter-screen hit for Shiga toxin inhibitors, cycloheximide | cell reporter, cycloheximide protein synthesis inhibition counterscreen | max response, % | 300,000 compounds, 12% hits; in the data active = max response mostly above about 13%, no sharp cut-off; inactive = mostly below about 14%; note: read at 38.3 µM for the half of the compounds with a filed dose; 0% is about no effect
# Pf growth 48h: P. falciparum growth inhibition at 48 hours (one generation). P. falciparum luciferase growth in erythrocytes, 48 h. Potency, µM (highest dose often 28.7 µM), without a hit: top-dose activity change, negative = inhibition, most hits filed as inhibitors. 310,000 compounds, 5.9% hits. AID 504832; note: potency is the fitted concentration of half-maximal effect; % is set by controls: 0 for no effect and ±100 for the full control effect
#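 Luciferase-expressing P. falciparum in infected erythrocytes (2% hematocrit, 0.1% parasitemia final) in RPMI 1640/0.5% Albumax were exposed to compound for 48 hours at 37 C, 5% CO2; growth read as luminescence.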
# The depositor's hits bear a star; ? = inconclusive; . = no result given; ! = not active in a repeat; [ ] = dose if it differs, or a comment. Unless noted, calls come from the whole dose curve; as a rule, active = well fitted curve in the direction sought with a large enough effect; inconclusive = small, poorly fitted or top-dose-only effect, or another doubt; inactive = no such curve, though single readings can be large; an effect the other way counts as inactive or inconclusive.
SMILES,HCV inh,Pf growth 96h,Shiga inhibitor,AMA1-RON2 inh,Cycloheximide cs,Pf growth 48h
CN1CCCC(CC2Oc3ccccc3Sc3ccccc32)C1 (configuration not stated),11µM*,?,-15,-9%,-5,13µM*
COc1ccc(NC(=O)CN(C)C(=O)CSc2nc3ccccc3s2)cc1,-23%,0%,.,0%,.,-6%
NC(=O)N/N=C/c1cn(-c2ccccc2)nc1-c1cccs1,?,?,51*,?,36*,?
O=C(Cc1cccs1)Nc1ccccc1-c1nc2ccccc2[nH]1,?,8%,-2,27%,-4,?
O=C(CC(c1ccccc1O)N1CCCCC1)N1CCCCC1 (configuration not stated),16%,0%,35*,-6%,41*,62%
CC1=C(/C=C/C(C)=C/C=C/C(C)=C\C(=O)O)C(C)(C)CCC1,28%,.,.,0%,.,.
Nc1nnc(CSCc2cccc(Br)c2)s1,19%,26%,36,40%,-1,18%
CC(C)(C)c1ccc(/C=N/NC(=S)Nc2cccnc2)cc1,.,?,61,.,16*,?
Cc1cc(N/N=C2\CC(C)CC(C)(C)C2)nc2ccccc12 (configuration not stated),?,?,27*,57%,35*,?
CC(C)Oc1ccc(N2CC(C(=O)Nc3ccc4c(c3)OCO4)CC2=O)cc1 (configuration not stated),-17%,15µM*,4,2%,1,.
O=C(NNC(=O)c1ccccc1)C(=O)N1CCCCC1,20%,0%,15,12%,-2,20%
Cc1cc(C(=O)Cn2ncc(Cl)c(Cl)c2=O)c(C)n1CC(F)(F)F,?,?,22,-11%[11.6 µM],24*,5%
CCCCN(C=O)c1c(CC)nc2c(OCc3ccc(Cl)cc3Cl)cccn12,.,.,.,8%,.,.
COc1cc(OC)c2c(-c3ccccc3)cc(=O)oc2c1C(CCN1CCCCC1)c1ccc2c(c1)OCO2 (configuration not stated),?,9.3µM*,-2,-10%,-3,?
CC1CCN(C(=O)CSc2nnc(-c3ccccc3F)o2)CC1,16%,29%,56*,0%,15,22%
CCOC(=O)C1CCCN(c2c(C(=O)c3ccc(C)cc3)cnc3ccc(OCC)cc23)C1 (configuration not stated),.,.,1,.,-2,.
O=C(CSc1nnc(-c2ccco2)n1Cc1ccco1)Nc1ccccc1,-27%,?,-2,-6%,-2,10%
COc1ccc(CCNC(=O)CCN2C(=O)COc3ccc(C)cc32)cc1OC,2.8µM*,30%,-3,-23%,-2,7%
CC1CCN(C(=O)CCNS(=O)(=O)c2ccc3c(c2)oc(=O)n3C)CC1,4%,?,-3,-1%,-2,-8%
COc1ccc(C(=O)Nc2ccc(NC(=O)c3cccc(OC)c3)cn2)cc1,?,-7%,28,0%,8,?
CC1=CC2=NC(=O)/C(=C\c3cc(C)n(-c4ccc(F)cc4)c3C)C(=N)N2O1,?,?,-12,14%,-5,4.7µM*
COc1ccc(CN2CCN(C(=O)c3ccc(S(=O)(=O)N4CCCCCC4)cc3)CC2)cc1,?,?,.,-5%,.,10µM*
O=C(O)c1ccccc1-c1cc2ccccc2[nH]1,19%,.,.,2%,.,.
COc1ccc(C2=COc3ccccc3C(=O)N2)cc1,-13%,7%,56*,7%,21*,9%
O=C(c1cc(Br)ccc1O)N1CCN(S(=O)(=O)Cc2ccccc2)CC1,?,?,.,-1%,.,?
